Measurements published in PMC13541613, “GHT-SELEX demonstrates unexpectedly high intrinsic sequence specificity and complex DNA binding of many human transcription factors”.

What was measured:
Assay in all cases: HT-SELEX; 20 mM HEPES pH 7, 140 mM KCl, 5 mM NaCl, 1 mM K2HPO4, 2 mM MgSO4, 100 uM EGTA, ZnSO4, 0.1% Tween20; room temperature, 1 h; high values mean tight binding
Details in all cases: protein: ivt; tags: eGFP (N-terminal); dsDNA, one strand shown
[1] = target: ZNF721 full-length (Homo sapiens, UniProt Q8TF20-2 1-923)
Procedure, shortened: (§1)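 Full-length or DNA-binding-domain forms of a tagged transcription factor were produced in HEK293 lysate or cell-free extract and immobilised on beads. Incubation with a randomized 40-base DNA library ran for 1 h at room temperature in HEPES/KCl low-stringency buffer with Tween20, after which bound DNA was washed, heat-eluted, PCR-amplified over successive cycles and Illumina-sequenced. Binding strength is given as the relative k-mer count in selected reads, higher for tighter binding.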

[2] = target: ZNF721 DBD1 (Homo sapiens, UniProt Q8TF20-2 29-461)
Procedure, shortened: as §1

[3] = target: ZNF721 DBD2 (Homo sapiens, UniProt Q8TF20-2 395-923)
Procedure, shortened: as §1

Chain of ZNF721 DBD1 (Q8TF20 17-449): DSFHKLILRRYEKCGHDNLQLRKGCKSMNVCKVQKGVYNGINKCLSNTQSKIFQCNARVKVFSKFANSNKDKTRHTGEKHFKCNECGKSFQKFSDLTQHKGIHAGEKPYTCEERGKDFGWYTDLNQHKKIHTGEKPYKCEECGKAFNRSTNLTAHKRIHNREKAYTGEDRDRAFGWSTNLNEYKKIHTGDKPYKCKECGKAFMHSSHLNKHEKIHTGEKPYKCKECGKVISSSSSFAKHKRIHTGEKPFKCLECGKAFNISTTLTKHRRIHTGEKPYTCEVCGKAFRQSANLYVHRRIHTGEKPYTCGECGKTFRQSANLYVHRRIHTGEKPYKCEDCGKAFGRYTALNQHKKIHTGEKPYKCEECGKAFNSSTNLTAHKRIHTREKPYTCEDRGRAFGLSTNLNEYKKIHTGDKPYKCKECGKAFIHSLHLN
Chain of ZNF721 full-length (Q8TF20 other isoform, or with tags, fused parts or gaps): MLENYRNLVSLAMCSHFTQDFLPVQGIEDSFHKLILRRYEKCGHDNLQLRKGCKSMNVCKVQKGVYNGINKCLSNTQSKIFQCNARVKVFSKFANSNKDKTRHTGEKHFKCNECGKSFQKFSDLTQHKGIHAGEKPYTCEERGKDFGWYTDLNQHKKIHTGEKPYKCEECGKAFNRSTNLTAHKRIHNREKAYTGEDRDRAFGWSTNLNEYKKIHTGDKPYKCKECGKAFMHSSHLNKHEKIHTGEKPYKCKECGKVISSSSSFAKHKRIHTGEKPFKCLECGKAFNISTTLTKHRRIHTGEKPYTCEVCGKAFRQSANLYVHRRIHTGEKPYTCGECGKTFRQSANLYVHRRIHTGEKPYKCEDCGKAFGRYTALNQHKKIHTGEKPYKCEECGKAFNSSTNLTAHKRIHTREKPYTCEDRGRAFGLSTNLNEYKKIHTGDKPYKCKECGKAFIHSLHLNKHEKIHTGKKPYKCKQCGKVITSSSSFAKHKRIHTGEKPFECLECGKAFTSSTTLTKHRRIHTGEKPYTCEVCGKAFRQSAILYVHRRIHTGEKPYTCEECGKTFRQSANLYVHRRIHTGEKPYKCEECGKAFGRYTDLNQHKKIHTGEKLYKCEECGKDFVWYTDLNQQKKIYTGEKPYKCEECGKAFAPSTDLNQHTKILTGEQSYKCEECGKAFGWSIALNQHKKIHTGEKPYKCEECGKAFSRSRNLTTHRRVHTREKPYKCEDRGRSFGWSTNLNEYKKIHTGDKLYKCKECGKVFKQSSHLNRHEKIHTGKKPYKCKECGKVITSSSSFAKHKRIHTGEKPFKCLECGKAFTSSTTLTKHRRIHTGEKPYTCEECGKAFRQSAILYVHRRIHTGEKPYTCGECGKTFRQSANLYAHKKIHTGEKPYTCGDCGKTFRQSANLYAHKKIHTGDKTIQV
Chain of ZNF721 DBD2 (Q8TF20 383-911): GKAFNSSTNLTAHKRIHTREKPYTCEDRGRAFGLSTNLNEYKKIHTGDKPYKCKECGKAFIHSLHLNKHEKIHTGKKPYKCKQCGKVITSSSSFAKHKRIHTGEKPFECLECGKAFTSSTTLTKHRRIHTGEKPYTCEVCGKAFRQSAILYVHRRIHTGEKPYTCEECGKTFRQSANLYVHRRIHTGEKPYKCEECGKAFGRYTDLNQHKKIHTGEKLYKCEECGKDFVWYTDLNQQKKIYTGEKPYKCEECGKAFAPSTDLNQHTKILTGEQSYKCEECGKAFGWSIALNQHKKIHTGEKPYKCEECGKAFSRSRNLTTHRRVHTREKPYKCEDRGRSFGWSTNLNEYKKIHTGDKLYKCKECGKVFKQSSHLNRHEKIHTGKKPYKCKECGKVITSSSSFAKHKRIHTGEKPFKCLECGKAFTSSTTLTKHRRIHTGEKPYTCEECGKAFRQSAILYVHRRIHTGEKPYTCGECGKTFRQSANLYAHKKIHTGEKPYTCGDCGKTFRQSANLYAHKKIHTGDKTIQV

Sequence | binding signal [1] | binding signal [2] | binding signal [3]
ACCCCCAACC | 0.12 relative 10-mer count | 0.00468 relative 10-mer count | 0.00479 relative 10-mer count
CACCCCACCA | 0.182 relative 10-mer count | 0.00725 relative 10-mer count | 0.00587 relative 10-mer count
GGGGTGGGGA | 0.194 relative 10-mer count | 0.0094 relative 10-mer count | 0.00264 relative 10-mer count
CTCCCACCCC | 0.224 relative 10-mer count | 0.0128 relative 10-mer count | 0.00455 relative 10-mer count
ACCCGCCCAC | 0.115 relative 10-mer count | 0.00413 relative 10-mer count | 0.00288 relative 10-mer count
CACCGCCACC | 0.117 relative 10-mer count | 0.00339 relative 10-mer count | 0.00384 relative 10-mer count
CCACCACCCA | 0.222 relative 10-mer count | 0.0105 relative 10-mer count | 0.00671 relative 10-mer count
CCACCCCCAC | 0.326 relative 10-mer count | 0.0121 relative 10-mer count | 0.00515 relative 10-mer count
CCCACCGCCA | 0.13 relative 10-mer count | 0.00422 relative 10-mer count | 0.00563 relative 10-mer count
CTCCCCCTCC | 0.14 relative 10-mer count | 0.00784 relative 10-mer count | 0.00324 relative 10-mer count
CCCCCCCACG | 0.116 relative 10-mer count | 0.00399 relative 10-mer count | 0.00443 relative 10-mer count
CCCACCCCCA | 0.28 relative 10-mer count | 0.0118 relative 10-mer count | 0.00647 relative 10-mer count
CCCCGCCACC | 0.266 relative 10-mer count | 0.0105 relative 10-mer count | 0.00336 relative 10-mer count
CCAAAAAAAC | 0.106 relative 10-mer count | 0.0017 relative 10-mer count | 0.082 relative 10-mer count
ACCCCTCCAC | 0.11 relative 10-mer count | 0.00472 relative 10-mer count | 0.00419 relative 10-mer count
CCCTCCCTCC | 0.178 relative 10-mer count | 0.0107 relative 10-mer count | 0.0211 relative 10-mer count
CAGCATACCC | 0.596 relative 10-mer count | 0.00271 relative 10-mer count | 0.909 relative 10-mer count
CCCCCACCCG | 0.174 relative 10-mer count | 0.00587 relative 10-mer count | 0.00384 relative 10-mer count
CCGCCCCCCG | 0.128 relative 10-mer count | 0.0039 relative 10-mer count | 0.0024 relative 10-mer count
CCCCAACCCC | 0.283 relative 10-mer count | 0.0104 relative 10-mer count | 0.00288 relative 10-mer count
CCACCCCCGA | 0.104 relative 10-mer count | 0.00298 relative 10-mer count | 0.00264 relative 10-mer count
CACCACCCCG | 0.135 relative 10-mer count | 0.00518 relative 10-mer count | 0.00312 relative 10-mer count
AAAAAGCGTA | 0.178 relative 10-mer count | 0.0453 relative 10-mer count | 0.0266 relative 10-mer count
AAGAAAAAAG | 0.166 relative 10-mer count | 0.0407 relative 10-mer count | 0.0319 relative 10-mer count
AAAAAAGAGT | 0.101 relative 10-mer count | 0.00665 relative 10-mer count | 0.0674 relative 10-mer count
GGGTGGGGCA | 0.104 relative 10-mer count | 0.00344 relative 10-mer count | 0.00216 relative 10-mer count
CCCACCCCAC | 0.354 relative 10-mer count | 0.0155 relative 10-mer count | 0.00863 relative 10-mer count
CCCACCACCG | 0.12 relative 10-mer count | 0.00514 relative 10-mer count | 0.00503 relative 10-mer count
ACGAAAAAAA | 0.107 relative 10-mer count | 0.0146 relative 10-mer count | 0.0612 relative 10-mer count
CCACACCCCA | 0.124 relative 10-mer count | 0.00472 relative 10-mer count | 0.00503 relative 10-mer count
